Results filed as inconclusive are left out. Calls of active or inactive are those of the source. Calls follow the shape of the dose curve; as a rule, active = well fitted curve in the direction sought with a large enough effect; inconclusive = small, poorly fitted or top-dose-only effect, or another doubt; inactive = no such curve, though single readings can be large; an effect the other way counts as inactive or inconclusive.
Legend:
[1] = tested on: Zika virus NS2B-NS3 protease (linked construct); assay: Confirmatory screen NINDS AMC qHTS for Zika virus inhibitors (AID 1347152); also: potency is read from the fitted curve at half-maximal effect; nearly all actives have a fitted effect of over 70% in size
Procedure, shortened: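 Purified NS2B-NS3 protease with NS2B hydrophilic domain linked to NS3 protease domain by flexible linker, 1 nM final in 10 mM Tris-HCl pH 8.0, 0.01% Tween 20. Compounds preincubated 15 min, room temperature; Bz-Nle-KRR-AMC 10 microM (Km 18.3 µM); 15-min fluorescence change, 4-parameter Hill fit.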

[2] = tested on: Zika virus NS2B-NS3 protease (unlinked complex); assay: Confirmatory screen GU AMC qHTS for Zika virus inhibitors (AID 1347153);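 also: enzyme at 25 nM with substrate at 10 µM below its Km of 18.3 µM; potency is read from the fitted curve at half-maximal effect; nearly all actives have a fitted effect of over 70% in size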
Procedure, shortened: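 Noncovalent NS2B hydrophilic domain/NS3 protease complex (25 nM) in 10 mM Tris-HCl pH 8.0, 0.01% Tween 20 was preincubated 15 min at room temperature with compounds. Then 10 µM AMC substrate (Km 18.3 µM) was added; fluorescence was read over 15 min and fitted to a 4-parameter Hill equation.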

[3] = Confirmatory screen GU Rhodamine qHTS for Zika virus inhibitors qHTS (AID 1347157); also: potency is read from the fitted curve at half-maximal effect; nearly all actives have a fitted effect of over 70% in size
Procedure, shortened: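 A qHTS format was used, with compound concentrations ranging up to 114 microM. Each compound was preincubated with 25 nM NS2B-NS3 protease, and the substrate was then added at 1.5 microM. Curves were fitted with a 4-parameter Hill model.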

[4] = tested on: Zika virus NS2B-NS3 protease (unlinked complex); assay: Primary screen GU Rhodamine qHTS for Zika virus inhibitors: Unlinked NS2B-NS3 protease assay (AID 1347159); also: potency is read from the fitted curve at half-maximal effect; nearly all actives have a fitted effect of over 60% in size
Procedure, shortened: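 Noncovalent NS2B hydrophilic domain–NS3 protease domain complex (25 nM) preincubated 15 min at room temperature with compounds (up to 114 microM) in 10 mM Tris-HCl pH 8.0, 0.01% Tween 20; 1.5 microM Rhodamine110 substrate added, fluorescence change over 15 min fitted to Hill equation.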

[5] = tested on: Zika virus NS2B-NS3 protease (linked construct); assay: Primary screen NINDS Rhodamine qHTS for Zika virus inhibitors (AID 1347160); also: nearly all actives have a fitted effect of over 55% in size; also: potency is read from the fitted curve at half-maximal effect
Procedure, shortened: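 Purified linked NS2B-NS3 protease (NS2B hydrophilic domain joined to NS3 protease by flexible linker), 25 nM in 10 mM Tris-HCl pH 8.0, 0.01% Tween 20. Compounds titrated, 15 min preincubation at room temperature; 1.5 microM Rhodamine110 substrate, FITC fluorescence change over 15 min.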

[6] = Confirmatory screen NINDS Rhodamine qHTS for Zika virus inhibitors (AID 1347161); also: potency is read from the fitted curve at half-maximal effect; nearly all actives have a fitted effect of over 60% in size
Procedure, shortened: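 Enzyme (25 nM, linked NS2B-NS3) was preincubated 15 min with compound in 10 mM Tris-HCl pH 8.0, 0.01% Tween 20. Rhodamine110 substrate (1.5 microM) was then added and fluorescence read at start and after 15 min.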

[7] = Vero cells viability qHTS for Zika virus inhibitors (AID 1347167)
Procedure, shortened: (§1)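 Compounds were tested in concentration series on cells grown in DMEM containing 4% FBS. After 24 to 48 hours, cellular ATP was measured by luminescence with CellTiter Glo.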

[8] = HepG2 cells viability qHTS for Zika virus inhibitors (AID 1347168)
Procedure, shortened: as §1

[9] = ZIKV-mCherry secondary qHTS for Zika virus inhibitors (AID 1347158); also: potency is read from the fitted curve at half-maximal effect
Procedure, shortened: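 After overnight seeding at 37 °C, Vero cells receive compound and then ZIKV-mCherry (MOI 1). Following 48-72 h infection, cells are fixed, counterstained with Hoechst, and imaged; percent infected cells is derived from an mCherry intensity cut-off of 450 RFU.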

[10] = tested on: Zika virus NS2B-NS3 protease (linked); assay: 384 well plate NINDS AMC confirmatory qHTS for Zika virus inhibitors (AID 1347163); also: potency is read from the fitted curve at half-maximal effect; nearly all actives have a fitted effect of over 50% in size
Procedure, shortened: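 Linked protease 5/30/60 nM final; cpds up to 1 mM final, ~15 min preinc. Substrate Ac-VKTGKR-AMC 30 microM final. RT, dark, 25 min; FI ex 355/em 460; normalized to no-enzyme/no-inhibitor ctrls.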

[11] = tested on: Zika virus NS2B-NS3 protease (linked construct); assay: 384 well plate NINDS Rhodamine confirmatory qHTS for Zika virus inhibitors (AID 1347164);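 also: fluorescence from protease cleavage of Ac-LKRR-rhodamine 110 substrate; nearly all actives have a fitted effect of over 65% in size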; also: potency is read from the fitted curve at half-maximal effect
Procedure, shortened: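 Linked protease at a final 5 nM, 30 nM or 60 nM was preincubated ~15 min with compounds, then given 10 microM Ac-LKRR-Rhodamine 110. Fluorescence (ex 485/em 538 nm) after 25 min in the dark at room temperature.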

[12] = Tertiary RLuc qRT-PCR qHTS assay for Zika virus inhibitors (AID 1347169); also: nearly all actives have a fitted effect of over 55% in size; also: potency is read from the fitted curve at half-maximal effect
Procedure, shortened: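 Vero cells (1,000 per well) plated overnight at 37 degrees C, treated with compound in DMSO, then infected with recombinant ZIKV-RLuc (Cambodian) at MOI 1-2 for 48-72 hrs. Live-cell Renilla luciferase substrate added; luminescence read after 1-1.5 hrs.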

Measured: Potency

COc1cc(C)c(C(=O)OC2C(C)OC(OC3CCC(C)C4C3C=C(C)C3/C(C)=C\CC/C(C)=C/C5(C)C=C(C(=O)O)C(C)CC56OC(=O)/C(=C(\O)C34C)C6=O)C(O)C2O)c(OC)c1 (stereo not given)
inactive: [7] | [8]
active: [1] 9.37 µM | [2] 9.37 µM | [3] 2.64 µM | [4] 1.26 µM | [5] 2.47 µM | [6] 1.32 µM

COc1cnc(-c2ccc(Cn3c(CC(C)(C)C(=O)O)c(SC(C)(C)C)c4cc(OC[C@@H]5Cc6ccccc6N5C(C)=O)ccc43)cc2)nc1
active: [1] 12.2 µM | [3] 1.53 µM | [9] 10 µM | [4] 3.98 µM | [5] 3.16 µM | [6] 2.43 µM | [10] 631 nM | [11] 1.78 µM
inactive: [7] | [8]

COc1cc(/C=C/c2ccccc2)c(C(=O)O)c(O)c1CC=C(C)C
active: [1] 34.3 µM | [2] 34.3 µM | [3] 3.06 µM | [4] 4.47 µM | [5] 10 µM | [6] 4.85 µM
inactive: [7] | [8]

COc1ccc(C2C(C(=O)O)C(C(=O)O)C2c2ccc(OC)cc2O[C@@H]2O[C@H](CO)[C@@H](O)[C@H](O)[C@H]2O)c(O[C@@H]2O[C@H](CO)[C@@H](O)[C@H](O)[C@H]2O)c1 (stereo not given in full)
active: [3] 9.26 µM | [4] 7.94 µM | [6] 11.7 µM
inactive: [5] | [12]

O=C(O)CC1CCC(c2ccc(-c3ccc(Nc4ccc(C(F)(F)F)nc4)cn3)cc2)CC1 (stereo not given)
inactive: [11] | [7] | [8]
active: [2] 44.1 µM | [3] 4.41 µM | [4] 6.31 µM | [5] 10 µM | [6] 4.41 µM | [12] 16.5 µM
